Bioassay records (PubChem BioAssay)
Most compounds without a hit are left out; they make up all but 8.9% or so of the library.
KB-V1 cytotox – kills drug-selected multidrug resistant KB-V1 cells. KB-V1 MDR cells viability, CellTiter-Glo, 72 h. Potency, µM (highest dose often 46.1 µM), usual class: cytotoxic. 3.4% of 400,000 active. AID 1347076; also: potency is read from the fitted curve at half-maximal effect; % is scaled to controls: 0 for no effect and ±100 for the full control effect; nearly all actives have a fitted effect of over 60% in size
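qHTS viability screen in drug-selected KB-V1 MDR cells: 72 h compound treatment at 37 degrees C, ATP luminescence end point.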
SW480 rereplic – induces DNA re-replication in SW480 colon adenocarcinoma cells; SW480 DNA re-replication, Hoechst DNA content imaging, 48 h; Potency, µM (titrated, usually from 46.1 µM), for the others: top-dose re-replication activation, hits mostly activators; 1.8% of 340,000 active; also: potency is read from the fitted curve at half-maximal effect; % of control where 0% means no effect; nearly all actives have a fitted effect of over 55% in size
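DNA re-replication was detected as more nuclei of elevated Hoechst intensity after 48 hr exposure to compound (23 nL pinned per well of 250 cells).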
KB-3-1 tox – KB-3-1 parental cell cytotoxicity; KB-3-1 viability, CellTiter-Glo ATP luminescence, 72 h; Potency, µM (top dose mostly 46.1 µM), actives largely listed as cytotoxic; 1.4% of 400,000 active; AID 1347075; also: potency is read from the fitted curve at half-maximal effect; % is scaled to controls: 0 for no effect and ±100 for the full control effect; nearly all actives have a fitted effect of over 60% in size
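Screening of KB-3-1 cells (DMEM, 10% FBS, phenol-red free) ran from lowest to highest compound concentration; after 72 h at 37 °C viability was read luminescently and curves fitted.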
MCF10A rereplic – DNA re-replication induction in MCF 10a cells. MCF 10A DNA re-replication, Hoechst nuclear intensity, 48 h. Potency, µM (doses to about 46.1 µM), without a hit: at the highest dose activity, positive = re-replication, usual class: activators. 2.9% of 350,000 active; also: potency is read from the fitted curve at half-maximal effect; % of control where 0% means no effect; nearly all actives have a fitted effect of over 50% in size
DRD3 agonist – activates the human D3 dopamine receptor; P35462; D3R DiscoveRx beta-arrestin cells, luminescence, 90 min; max activation, %; 0.58% of 410,000 active; AID 652048; in the data active = max activation above about 30%; also: 0% is about no effect
Target sequence (P35462 whole entry, looked up): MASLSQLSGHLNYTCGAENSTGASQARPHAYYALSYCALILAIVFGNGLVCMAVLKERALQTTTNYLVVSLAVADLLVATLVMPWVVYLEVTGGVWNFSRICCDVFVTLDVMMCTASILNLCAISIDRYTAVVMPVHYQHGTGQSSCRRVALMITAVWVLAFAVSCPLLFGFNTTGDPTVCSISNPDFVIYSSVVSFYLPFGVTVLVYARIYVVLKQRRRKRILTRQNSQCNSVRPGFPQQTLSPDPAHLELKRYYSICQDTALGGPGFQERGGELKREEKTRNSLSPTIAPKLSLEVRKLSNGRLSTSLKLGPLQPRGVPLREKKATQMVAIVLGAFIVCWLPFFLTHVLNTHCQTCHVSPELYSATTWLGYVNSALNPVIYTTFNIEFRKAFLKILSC
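Agonist-mode cell screen: cells plated at 1500/well and incubated overnight at 37 °C, then exposed to library compounds for 90 min at 37 °C. Detection reagent was added for 30–60 min at room temperature, and luminescence was read.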
DRD3 antagonist – blocks the human D3 dopamine receptor. P35462. D3R cells, DiscoveRx beta-arrestin luminescence, antagonist mode; active compounds read low. max response, negative = inhibition, %. 2.5% of 360,000 active; in the data active = max response below about -50%; inconclusive = no clear call, values can overlap the other calls; also: % is scaled to controls: 0 for no effect and ±100 for the full control effect
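Cells expressing the human receptor were seeded at 1500 cells/well, incubated overnight at 37 degrees C in 5% CO2, then exposed to library compounds with dopamine controls for 90 minutes at 37 degrees C before luminescent detection.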
An asterisk follows results filed as active; i = inactive; ? = inconclusive; . = not tested or not shown; [ ] = another dose, or the depositor's remark. Unless noted, calls follow the shape of the dose curve; as a rule, active = well fitted curve in the direction sought with a large enough effect; inconclusive = small, poorly fitted or top-dose-only effect, or another doubt; inactive = no such curve, though single readings can be large; an effect the other way counts as inactive or inconclusive.

SMILES | KB-V1 cytotox | SW480 rereplic | KB-3-1 tox | MCF10A rereplic | DRD3 agonist | DRD3 antagonist
Cc1ccccc1Cn1c(CN2CCC(C(=O)NCCN(C)C)CC2)cc2ccccc21 | . | . | . | . | -26 | .
CC(C)(C)OC(=O)NCCCC[C@@H](C(=O)NCCCCCCCCCCC(=O)N1CCN(C(=O)OC(C)(C)C)CC1)n1cc(CCO)nn1 | i | -3% | i | ? | 38* | 29
CCC1CN(C(=O)N2CCC(C(=O)NCCC3=CCCCC3)CC2)c2ccccc2O1 (centres undefined) | . | . | . | . | -3 | .
O=c1[nH]c2ccccc2cc1-c1noc(-c2cccnc2)n1 | i | -2% | i | 0% | 48* | 8
CCCCn1c(CCc2ccccc2)nc2cc3[nH]c(=O)c(C(C)C)nc3cc21 | i | 1% | i | ? | 18 | -8
c1ccc(-c2nc(NCc3ccco3)c3oc4ccccc4c3n2)cc1 | ? | 3% | i | 16µM* | 2 | -6
CCOC(=O)c1cc(-c2ccccc2)n(CCC(=O)Nc2ccc(OC)c(Cl)c2)c1C | i | . | i | . | -20 | .
Cc1ccc(NS(=O)(=O)c2ccc(-c3cnc(C4CC4)o3)cc2)cc1 | ? | 18µM* | 18µM* | 10µM* | -2 | -9
O=C1/C(=C/c2cccnc2)SC(=S)N1C1CCS(=O)(=O)C1 (centres undefined) | ? | ? | ? | 15µM* | -3 | -21
C[n+]1c(/C=C/c2ccnc3ccccc23)cc(/C=C/c2ccnc3ccccc23)c2ccccc21 | i | . | i | . | . | .
O=C(CSc1nc2cc(Cl)ccc2s1)NC1CCCc2ccccc21 (centres undefined) | 16µM* | -4% | i | ? | 33* | 9
O=C(CCCn1c(=S)[nH]c2cc3c(cc2c1=O)OCO3)N1CCN(c2ccccc2F)CC1 | 16µM* | ? | i | 22% | 0 | 41
c1ccc(-c2nc(NCCCN3CCOCC3)c3ccccc3n2)cc1 | 6.5µM* | 7% | i | ? | -2 | 19
Cc1cc(C)c2c(-n3cccc3)c(C(=O)NNS(=O)(=O)c3ccc(Cl)cc3)sc2n1 | i | 2% | i | ? | 0 | -56*
CC(C)c1ccc(NC(=O)C2CCC(CNC(=O)[C@@H]3Cc4ccccc4CN3)CC2)cc1 (some centres undefined) | ? | ? | i | 15µM* | 0 | -2
CC(=O)C1=C(O)C(=O)N(c2ccc(C(=O)O)cc2)C1c1ccc([N+](=O)[O-])cc1 (centres undefined) | i | -12% | i | ? | -10 | -3
CSC1=NSC2=NC(=O)/C(=C\c3coc4ccccc4c3=O)C(=N)N12 | i | -21% | ? | ? | 1 | 4
CC(=O)Nc1cccn(Cc2c(Cl)cccc2Cl)c1=O | i | -2% | i | ? | 9 | 7
CCn1cc(C(=O)OCC(=O)OC2CC(C)CCC2C(C)C)c(=O)c2ccc(C)nc21 (centres undefined) | i | 3% | ? | ? | -1 | -81*
CC(C#N)Sc1ncnc2sc3c(c12)CCC3 (centres undefined) | ? | 5% | i | ? | 1 | 8
CCN(CC)S(=O)(=O)c1cccc(C(=O)Nc2sc3c(c2C#N)CCC(C)C3)c1 (centres undefined) | i | . | i | . | -10 | .
CN(Cc1ccc(OC(F)F)cc1)C(=O)c1cccc(S(=O)(=O)N2CCN(Cc3ccccc3)CC2)c1 | ? | -68% | 15µM* | -16% | -10 | ?
Nc1[nH]n2c(=O)cc(-c3ccccc3)nc2c1N=Nc1ccccc1 | ? | 6% | 8.2µM* | ? | 3 | 7
CC1CCCCC12NC(=O)N(CC(=O)NCc1cccs1)C2=O (centres undefined) | i | . | i | . | -1 | 3
CCOc1c(OC(C)=O)ccc(/C=C2\N=C(SCC)SC2=O)c1[N+](=O)[O-] | i | -12% | i | 4% | 1 | -70*
SMILES | KB-V1 cytotox | SW480 rereplic | KB-3-1 tox | MCF10A rereplic | DRD3 agonist | DRD3 antagonist
CCOC(=O)c1cnc(-n2cc(C)cn2)nc1Nc1ccccc1OCC | 1.2µM* | -4% | ? | 10% | 9 | -28
CC(C)Nc1nc(Oc2ccc(Cl)cc2)cc(C(F)(F)F)n1 | i | 8% | i | 23µM* | 2 | 27
C(=N\N1CCN(Cc2ccccc2)CC1)/c1cccs1 | i | -1% | i | 9% | 1 | -73*
COc1ccc(Cc2nnc(NC(=O)C3CC(=O)N(c4ccccc4C)C3)s2)cc1OC (centres undefined) | i | 3% | i | 0% | -8 | -64*
O=c1cc(-c2ccc(F)cc2)nc(SCc2nc(-c3ccc(Cl)cc3)no2)[nH]1 | i | . | i | . | -4 | .
N#Cc1cnc(SCCc2ccccc2)nc1N | ? | 9% | i | 9.2µM* | 13 | 25
COc1ccc2oc(=O)c(-c3nc(-c4cc(OC)c(OC)c(OC)c4)no3)cc2c1 | . | . | . | . | 4 | .
O=C(Nc1ccc(F)cc1)c1cccc(N2C(=O)c3ccccc3C2=O)c1 | i | -10% | i | -2% | 0 | 1
CCOC(=O)C1CCN(Cc2cccc(OC)c2)CC1 | i | 2% | i | -12% | -14 | -23
Cc1ccc(NC2=NC3(CCCC3)N=C(N)N2)c(C)c1 | i | ? | 4.1µM* | 29% | 4 | 12
S=c1[nH]nc(-c2ccco2)n1-c1ccccc1Cl | i | -1% | i | -4% | -13 | -29
Cc1ccc(CNC(=O)C(=O)NCC(c2ccco2)S(=O)(=O)c2ccccc2)cc1 (centres undefined) | i | . | i | . | 7 | .
CCOc1ccc(CCN2C(=O)C(=O)N([C@@H](Cc3ccccc3)CN3CCC[C@H]3CN3C(=O)C(=O)NC[C@@H]3Cc3ccccc3)C[C@@H]2Cc2ccc(O)cc2)cc1 | i | . | ? | . | -16 | -17
COC(=O)c1ccc(OCC(=O)c2ccc(O)cc2O)cc1 | 23µM* | -5% | ? | 1% | -5 | 2
CCc1cc(=O)oc2cc(OS(C)(=O)=O)ccc12 | i | -5% | i | -3% | -2 | 3
CC(Nc1ncnc2c1cnn2-c1cccc(Cl)c1)c1ccccc1 (centres undefined) | ? | . | ? | . | 3 | .
CN(C)c1ccc(-c2ccnc3c2CC(C)(C(=O)NCc2ccco2)O3)cc1 (centres undefined) | i | . | ? | . | -3 | -18
OC(C[n+]1ccccc1Cl)c1ccccc1 (centres undefined) | i | . | ? | . | . | .
O=C(Nc1ccc(-c2ccccc2)cc1)c1ccccc1 | i | -1% | 21µM* | ? | 3 | 7
S=c1[nH]nc(-c2cc(-c3ccccc3)n[nH]2)n1/N=C/C(Br)=C/c1ccccc1 | ? | ? | 15µM* | 3.3µM* | -16 | -67*
CC(C)(C)NC(=O)c1ccc(COc2ccc(Cl)cc2Cl)o1 | 13µM* | 6% | ? | ? | 10 | 4
